About 22,000 (7.3%) of roughly 300,000 compounds were called active. About 2% were inconclusive and are not listed. The sample as a whole holds a higher share of actives than the screen did. Values without a mark were called inactive. No stated cut-off is given here; in the data, active means activity score below about -60%; inconclusive means mostly about -28% to -61%; inactive means positive scores.

The experiment in a line: Activators working through SNCA 5'UTR binding (MLPCN) (AID 1814). As to conditions: alpha-synuclein 5'UTR reporter, activators screen; hits give low values; tested at 7.5 µM.
In the case of `CC12CN3CCN(CC(C3)/C1=N\NC(=O)c1ccccc1N)C2`, the activity score is -83.3% (active).

With `COc1ccc(-c2noc(-c3ccc(C)cc3)n2)cc1`, the activity score is -153% (active). The figure for `COc1ccc2nc(N3CCCC(O)C3)c(C#N)cc2c1` (stereo unspecified) is -114% (active); for `O=C(Nc1ccon1)c1sc2ccccc2c1Cl` it is -179% (active). Take `CC(C)CNC(=S)NC(=O)c1ccc(Cl)cc1`: the activity score is -111% (active). In the case of `O=C(COC(=O)c1cccc(Br)c1)Nc1cccc2c1C(=O)c1ccccc1C2=O`, the activity score was -79% (active). The value for `CCN(CC)C(=O)CSc1ncnc2c1cnn2-c1ccccc1` was -129% (active). The value for `Cc1ccc(NC(=O)c2oc3ccccc3c2C)c([N+](=O)[O-])c1` was -101% (active); that for `CCOC(=O)C1(Cc2ccccc2C(F)(F)F)CCN(C(=O)c2cc(C)n(C)n2)CC1` was -117% (active); that for `Cc1ccccc1C(=O)Nc1ccc(N2CCCCCC2)cc1` was -160% (active).

As to `C/C(=C\C(=O)c1cccnc1)Nc1ccc(C)c(C)c1`, the activity score was -88.7% (active). The value for `COc1ccc(NC(=O)CS(=O)(=O)c2ccccc2)cc1` was -62.5% (active).

Regarding `COc1ccc(-c2cc3n(n2)CCc2nc4ccccc4n2-3)cc1`, the activity score is -137% (active). `Oc1ccc2ccccc2c1N=Nc1nccs1`: the activity score is 87.4%. The value for `Fc1ccccc1OCCSc1nc2ccccc2o1` was -139% (active); that for `CCN(CC)C(=O)c1sc2nc(-c3ccccc3)ccc2c1N` was -178% (active).

For `Cc1ccnc2nc(C(=O)Nc3nnc(-c4ccccc4)o3)nn12`, the activity score was -72% (active).

For the compound `COc1c(O)cc2oc(-c3ccc(O)c(O)c3)cc(=O)c2c1O`, the activity score is -140% (active).

With `Cn1c(CCCOc2ccc(Cl)cc2Cl)n[nH]c1=S`, the activity score is -63.6% (active). The figure for `CC(C)(C)c1ccc(/C=C/C(=O)Nc2ncccn2)cc1` is -155% (active); for `Cc1[nH]c(=O)c(C(=O)/C=C/c2ccccc2)c2c1CCCC2` it is -146% (active). The value for `COC(=O)c1sccc1NC(=S)Nc1ccc(C)cc1` was -77.8% (active); that for `O=C(NC(=S)Nc1ccc(Cl)cc1Cl)C1CC1` was -107% (active). The figure for `Cc1cccc(N=Nc2c(C)[nH]n(-c3ccccc3)c2=O)c1` is -126% (active). On to `O=C(NC1CCCCC1)c1ccc(-c2ccc(Cl)cc2)o1`, for which the activity score was -150% (active).

`O=C(N/N=C/c1ccc([N+](=O)[O-])cc1)c1c[nH]c2ccccc12`: the activity score is -66.7% (active). For the compound `O=C(c1noc2c1CCCC2)N1CCc2ccccc2C1`, the activity score was -165% (active). As to `CCOC(=O)c1sc(=NC(=O)/C=C/c2cccs2)n(C)c1C`, the activity score is -201% (active). For the compound `COc1ccc(-c2onc3ccc(C(C)=O)cc23)cc1`, the activity score is -120% (active). Turning to `CCSc1nsc(NC(=O)Nc2cccc(C(C)=O)c2)n1`, the activity score was -111% (active). In the case of `c1ccc(CCN2CN=C(Nc3nc4ccccc4o3)NC2)cc1`, the activity score is -174% (active). On to `COc1ccccc1-c1nnc(NC(=O)c2ccc3ncsc3c2)o1`, for which the activity score is -132% (active).

Regarding `Cc1sc2ncnc(N3CCC(C(=O)Nc4nc5ccc(Cl)cc5s4)CC3)c2c1C`, the activity score is -183% (active). In the case of `COc1cc(Cl)ccc1OCc1cc(C(=O)N2CC[C@@H]3CCCC[C@H]3C2)no1`, the activity score was -69% (active). Regarding `NS(=O)(=O)c1ccc(N=Nc2c(O)[nH]c3ccc(Br)cc23)cc1`, the activity score was -119% (active). The value for `COc1ccc(NC(=O)C2COc3ccccc3O2)cc1` (stereo unspecified) was -133% (active); that for `CC[C@]1(O)CC2CN(CCc3c([nH]c4ccccc34)[C@@](C(=O)OC)(c3cc4c(cc3OC)N(C=O)[C@H]3[C@@](O)(C(=O)OC)[C@H](OC(C)=O)[C@]5(CC)C=CCN6CC[C@]43[C@@H]65)C2)C1` (stereo partly specified) was 102%. `CN(Cc1ccccc1)C(=O)CSc1nc2ccccc2[nH]1`: the activity score is -93.7% (active). Regarding `Cn1c(=NC(=O)c2ccco2)sc2cccc(F)c21`, the activity score is -151% (active). The figure for `CC(=O)Nc1ccc(NC(=O)COc2ccccc2C(=O)Nc2cccc(Cl)c2Cl)cc1` is 41.1%; for `O=c1oc2cc(O)ccc2cc1-c1ccc(F)cc1` it is -115% (active); for `Cc1ccc2nc(-c3ccc(Br)cc3)cn2c1` it is 63.2%. The value for `COC(=O)c1ccc(NC(=O)c2ccco2)cc1` was -107% (active); that for `Cc1ccc(NC(=O)Nc2cccnc2)cc1` was -97.5% (active); that for `CCn1ccnc1CN(C)Cc1nc(-c2ccc3c(c2)OCO3)no1` was -80.6% (active). Take `COc1ccc2c(c1)CCc1c(C(=O)N3CCCC3)noc1-2`: the activity score is -103% (active).

`COC(=O)CCC(=O)N1CCCC(CO)(Cc2ccccc2)C1` (stereo unspecified): the activity score was -124% (active). The figure for `O=C1C(C=NCC2CCCO2)=C(O)c2ccccc21` (stereo unspecified) is -95.6% (active); for `CNC(=S)N/N=C/c1ccc(N2CCOCC2)s1` it is -100% (active). In the case of `COc1cccc(NCCC(=O)c2cccc([N+](=O)[O-])c2)c1`, the activity score is -115% (active). The figure for `COc1ccc2nc(Nc3nc4ccc(NC(C)=O)cc4s3)sc2c1` is -95.5% (active); for `O=C(Nc1ccc(C2CC2(Cl)Cl)cc1)c1cccc([N+](=O)[O-])c1` (stereo unspecified) it is -92.3% (active).

As to `Cc1cc(-n2nc(C)cc2C)n2ncc(-c3ccccc3)c2n1`, the activity score is -73.6% (active). The figure for `CCOc1cc(/C=N/Nc2cc(C)nc3ccc(C)cc23)ccc1O` is -66.2% (active). The figure for `CCS(=O)(=O)n1nc(-c2ccc(OC)cc2)nc1SC` is -98.6% (active); for `Cc1ccc(NC(=O)c2sccc2C)cc1[N+](=O)[O-]` it is -217% (active). The figure for `CCN1/C(=C\c2ccc3ccccc3[n+]2CC)Sc2cc(C)ccc21` is -332% (active); for `COc1ccc(C2NC(=O)c3ccccc3N2)cc1` (stereo unspecified) it is -70.6% (active); for `Oc1ccc(/C=N/Nc2ccc(C(F)(F)F)cn2)cc1O` it is -195% (active). In the case of `Cc1cccc(C(=O)Nc2ccc(C(=O)/C=C/c3cccs3)cc2)c1`, the activity score was -92.4% (active).

Regarding `Cc1cc(/C=N/NC(=O)c2cccnc2)c(C)n1CC(C)C`, the activity score is -116% (active). The value for `c1csc(-c2nc(-c3ccncc3)no2)c1` was -153% (active); that for `Fc1ccc(-c2csc(-c3ccc(C4SCCS4)cc3)n2)cc1F` was -125% (active); that for `COc1ccccc1NC(=O)C1=C(C)Nc2nc3ccccc3n2C1c1cccs1` (stereo unspecified) was 106%.

In the case of `Cc1ccccc1NC(=O)CCOc1ccccc1`, the activity score was -74.9% (active).

Consider `Cc1cccc(OCC(=O)Nc2ccccc2F)c1`, for which the activity score was -140% (active). For the compound `O=C(NC(=S)Nc1ccccc1C(=O)O)c1ccc(-c2ccc(Br)cc2)o1`, the activity score is -123% (active). Take `Cc1n[nH]c(C)c1S(=O)(=O)N1CCCC(C(=O)Nc2ccc(Br)cc2)C1` (stereo unspecified): the activity score was -116% (active). For the compound `COc1ccc(-c2nnc(SCc3cccnc3)o2)cc1`, the activity score is -128% (active). The figure for `CC(C)(C)c1ccc(OC2=CS(=O)(=O)c3ccccc32)cc1` is -110% (active); for `COCCn1c(=NC(=O)c2ccccc2[N+](=O)[O-])sc2cc(S(C)(=O)=O)ccc21` it is -151% (active); for `Cc1nonc1NC(=O)c1oc2ccccc2c1C` it is -127% (active).

With `S=C(c1ccc(-c2ccccc2)o1)N1CCCCC1`, the activity score was -113% (active). `O=C(CSc1nc2ccccc2o1)N/N=C/c1ccccc1C(=O)O`: the activity score was -97.9% (active). The figure for `O=C(NC(=S)Nc1cccc(-c2ccc(CO)o2)c1)c1cccs1` is -80.9% (active); for `c1ccc(CCc2nc(-c3ccncc3)no2)cc1` it is -99% (active); for `Cc1nc2ccccc2cc1OCc1ccc(F)cc1` it is -71.1% (active). In the case of `O=C(/C=C/c1cnc2ccccc2n1)NC1CCCCCC1`, the activity score is -94.3% (active). `Cc1ccc(SCC(=O)Nc2ccc3c(c2)OCCO3)cc1`: the activity score was -96.9% (active).

As for `COc1ccc(OC)c(Nc2nc(-c3ccc(O)c(O)c3)cs2)c1`, the activity score was -158% (active). As to `COc1cc2c(cc1/C=C1/NC(=O)N(c3ccccc3)C1=O)OCO2`, the activity score is -142% (active). As for `COc1ccc2nc(N3CCN(C(=O)c4ccc([N+](=O)[O-])o4)CC3)sc2c1`, the activity score is -160% (active). The value for `COCn1c(COc2ccccc2)nc2ccccc21` was -65.8% (active); that for `Cc1ccc(OC(=O)c2c(C)nn(-c3ccccc3)c2C)cc1` was -131% (active).

Turning to `N#Cc1c(NC(=O)C2CCCO2)sc2c1CCCCC2` (stereo unspecified), the activity score was -161% (active). Consider `O=C(CC1CCCCC1)NCc1ccc(F)cc1`, for which the activity score is -72.4% (active). Turning to `COc1ccc2nc(NC(=O)NC3CCCCC3)sc2c1`, the activity score is -186% (active). In the case of `Cc1cc(Cl)nc(NC(=O)Nc2cccc(Cl)c2)n1`, the activity score is -64.7% (active). The value for `O=C1Nc2ccccc2C12Nc1ccccc1S2` (stereo unspecified) was -83.2% (active). The value for `Cc1cccc(NC(=O)Cc2ccc(Br)cc2)n1` was -90.2% (active); that for `O=C(Cn1cc(C(=O)c2cccs2)c2ccccc21)NCc1cccs1` was -69.5% (active); that for `COc1ccc(Cc2n[nH]c(=S)n2NC(=O)Nc2ccc(C)cc2)cc1` was -75.9% (active). For `COc1ccc(OC)c(/C(C)=N\NC(=O)c2cc3cc(Cl)ccc3n2C)c1`, the activity score was -215% (active). The value for `Cc1nn(C)c(Oc2ccccc2)c1[N+](=O)[O-]` was -79.9% (active). For the compound `FC(F)Oc1ccc(NC(=S)NCc2ccco2)cc1Cl`, the activity score is -62.2% (active).

On to `CCCCCC(=O)Nc1ccc2oc(-c3ccncc3)nc2c1`, for which the activity score is -80.2% (active). Regarding `Cc1cccc(-n2c(C)cc(/C=N\NC(=O)c3cccs3)c2C)c1`, the activity score is -62.2% (active).

For the compound `COc1ccc(C2=NN(C(C)=O)C(c3ccccc3)C2)cc1` (stereo unspecified), the activity score was -63.9% (active). The value for `COc1ccc(NC(=O)c2cc(-c3ccc(C)cc3)on2)cc1` was -154% (active); that for `Cc1ccc(-c2csc(-c3c[nH]c4ccccc34)n2)cc1` was -164% (active); that for `CC1CCCCN1S(=O)(=O)c1ccc(C(=O)Nc2nnc(-c3cccs3)o2)cc1` (stereo unspecified) was 89.9%. As to `CCCCCn1c(=O)c(C(=O)OCC)c(Cl)c2ccccc21`, the activity score is 92.6%. Consider `CCC(=O)NC(=Nc1nc2ccccc2s1)NC(=O)CC`, for which the activity score was -101% (active). Take `O=C(NC(=S)NC1CCCCC1)c1ccc(Cl)cc1`: the activity score was -160% (active). Regarding `O=C(Cn1ncc(N2CCCC2)c(Br)c1=O)c1ccc(Cl)cc1`, the activity score was -92.2% (active). Consider `Clc1ccc(Nc2ccc3ccccc3n2)cc1`, for which the activity score is -61.9% (active).

The values are drawn from PubChem BioAssay AID1814 (Broad Institute, 2009).
